Assay results: ChEMBL document CHEMBL1961873, “Compounds: GSK PKIS; Assays: Nanosyn kinase panel” (2012)

How the values were obtained:
[1] = target: Serine/threonine-protein kinase 26 (Homo sapiens) (UniProt Q9P289); conditions: at 1 µM;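 note: mean inhibition of MST4 kinase activity, reported from the GSK PKIS inhibitor-set screening panel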
[2] = target: Serine/threonine-protein kinase PAK 1 (Homo sapiens) (UniProt Q13153); conditions: at 0.1 µM
[3] = target: Serine/threonine-protein kinase PAK 1 (Homo sapiens) (UniProt Q13153); conditions: at 1 µM
[4] = target: Serine/threonine-protein kinase PAK 2 (Homo sapiens) (UniProt Q13177); conditions: at 0.1 µM
[5] = target: Serine/threonine-protein kinase PAK 2 (Homo sapiens) (UniProt Q13177); conditions: at 1 µM
[6] = target: Serine/threonine-protein kinase PAK 3 (Homo sapiens) (UniProt O75914); conditions: at 1 µM
[7] = target: Serine/threonine-protein kinase PAK 5 (Homo sapiens) (UniProt Q9P286); conditions: at 1 µM
[8] = target: Serine/threonine-protein kinase PAK 6 (Homo sapiens) (UniProt Q9NQU5); conditions: at 0.1 µM
[9] = test system: Tyrosine-protein kinase ABL1 (Homo sapiens), P00519 [E255K]; conditions: at 0.1 µM
[10] = test system: Tyrosine-protein kinase ABL1 (Homo sapiens), P00519 [E255K]; conditions: at 1 µM
[11] = test system: Tyrosine-protein kinase ABL1 (Homo sapiens), P00519 [H396P]; conditions: at 0.1 µM
[12] = test system: Tyrosine-protein kinase ABL1 (Homo sapiens), P00519 [H396P]; conditions: at 1 µM
[13] = test system: Tyrosine-protein kinase ABL1 (Homo sapiens), P00519 [M351T]; conditions: at 0.1 µM
[14] = test system: Tyrosine-protein kinase ABL1 (Homo sapiens), P00519 [M351T]; conditions: at 1 µM
[15] = test system: Tyrosine-protein kinase ABL1 (Homo sapiens), P00519 [Q252H]; conditions: at 0.1 µM
[16] = test system: Tyrosine-protein kinase ABL1 (Homo sapiens), P00519 [Q252H]; conditions: at 1 µM
[17] = test system: Tyrosine-protein kinase ABL1 (Homo sapiens), P00519 [T315I]; conditions: at 0.1 µM
[18] = target: Serine/threonine-protein kinase PAK 3 (Homo sapiens) (UniProt O75914); conditions: at 0.1 µM
[19] = target: Serine/threonine-protein kinase PAK 5 (Homo sapiens) (UniProt Q9P286); conditions: at 0.1 µM
[20] = target: Serine/threonine-protein kinase PAK 6 (Homo sapiens) (UniProt Q9NQU5); conditions: at 1 µM

Chain of Serine/threonine-protein kinase 26 (Homo sapiens) (Q9P289 2-416 limits assumed): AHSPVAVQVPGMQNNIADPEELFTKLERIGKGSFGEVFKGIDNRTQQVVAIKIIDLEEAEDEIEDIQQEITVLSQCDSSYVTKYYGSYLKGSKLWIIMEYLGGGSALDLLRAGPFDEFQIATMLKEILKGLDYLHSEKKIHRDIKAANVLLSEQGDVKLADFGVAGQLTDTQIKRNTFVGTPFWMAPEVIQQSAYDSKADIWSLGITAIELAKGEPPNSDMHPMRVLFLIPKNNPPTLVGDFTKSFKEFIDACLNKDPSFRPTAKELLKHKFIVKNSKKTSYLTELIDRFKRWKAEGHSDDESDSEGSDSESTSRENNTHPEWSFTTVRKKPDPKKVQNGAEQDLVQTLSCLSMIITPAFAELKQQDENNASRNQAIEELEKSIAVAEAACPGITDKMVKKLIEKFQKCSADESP
Chain of Serine/threonine-protein kinase PAK 6 (Homo sapiens) (Q9NQU5 whole entry, looked up): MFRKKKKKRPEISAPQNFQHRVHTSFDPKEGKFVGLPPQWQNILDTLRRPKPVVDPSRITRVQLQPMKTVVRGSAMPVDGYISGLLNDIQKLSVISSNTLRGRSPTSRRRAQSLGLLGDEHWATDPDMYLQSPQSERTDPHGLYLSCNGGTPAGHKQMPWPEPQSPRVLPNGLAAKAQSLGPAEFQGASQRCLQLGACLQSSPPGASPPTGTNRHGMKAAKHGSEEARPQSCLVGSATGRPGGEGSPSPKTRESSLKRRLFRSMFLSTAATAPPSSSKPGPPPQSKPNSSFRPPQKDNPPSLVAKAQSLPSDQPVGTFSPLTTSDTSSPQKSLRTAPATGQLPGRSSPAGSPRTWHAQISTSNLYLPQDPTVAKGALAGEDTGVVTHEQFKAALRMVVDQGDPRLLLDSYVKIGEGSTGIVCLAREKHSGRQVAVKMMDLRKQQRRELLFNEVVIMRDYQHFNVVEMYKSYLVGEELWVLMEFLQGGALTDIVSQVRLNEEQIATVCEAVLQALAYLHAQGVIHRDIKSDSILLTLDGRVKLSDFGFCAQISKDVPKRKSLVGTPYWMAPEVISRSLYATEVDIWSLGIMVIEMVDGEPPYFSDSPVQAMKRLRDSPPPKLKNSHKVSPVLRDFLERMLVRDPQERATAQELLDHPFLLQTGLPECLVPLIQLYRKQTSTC
Chain of Serine/threonine-protein kinase PAK 1 (Homo sapiens) (Q13153 whole entry): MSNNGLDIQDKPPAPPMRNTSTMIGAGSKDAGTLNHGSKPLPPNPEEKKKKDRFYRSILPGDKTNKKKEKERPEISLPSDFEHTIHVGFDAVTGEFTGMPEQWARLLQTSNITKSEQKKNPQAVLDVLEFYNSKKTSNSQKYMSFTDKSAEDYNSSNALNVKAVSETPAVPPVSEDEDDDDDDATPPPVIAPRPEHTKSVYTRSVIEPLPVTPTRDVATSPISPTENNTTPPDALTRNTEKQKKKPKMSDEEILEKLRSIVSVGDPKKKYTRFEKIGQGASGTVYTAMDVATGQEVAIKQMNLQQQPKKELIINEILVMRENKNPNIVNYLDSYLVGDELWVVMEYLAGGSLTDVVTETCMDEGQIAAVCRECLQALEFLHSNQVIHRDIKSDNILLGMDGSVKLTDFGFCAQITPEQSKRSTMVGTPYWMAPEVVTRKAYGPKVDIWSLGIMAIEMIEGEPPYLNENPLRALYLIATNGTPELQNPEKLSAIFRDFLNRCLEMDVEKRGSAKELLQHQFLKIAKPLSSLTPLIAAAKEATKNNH
Chain of Serine/threonine-protein kinase PAK 5 (Homo sapiens) (Q9P286 whole entry, looked up): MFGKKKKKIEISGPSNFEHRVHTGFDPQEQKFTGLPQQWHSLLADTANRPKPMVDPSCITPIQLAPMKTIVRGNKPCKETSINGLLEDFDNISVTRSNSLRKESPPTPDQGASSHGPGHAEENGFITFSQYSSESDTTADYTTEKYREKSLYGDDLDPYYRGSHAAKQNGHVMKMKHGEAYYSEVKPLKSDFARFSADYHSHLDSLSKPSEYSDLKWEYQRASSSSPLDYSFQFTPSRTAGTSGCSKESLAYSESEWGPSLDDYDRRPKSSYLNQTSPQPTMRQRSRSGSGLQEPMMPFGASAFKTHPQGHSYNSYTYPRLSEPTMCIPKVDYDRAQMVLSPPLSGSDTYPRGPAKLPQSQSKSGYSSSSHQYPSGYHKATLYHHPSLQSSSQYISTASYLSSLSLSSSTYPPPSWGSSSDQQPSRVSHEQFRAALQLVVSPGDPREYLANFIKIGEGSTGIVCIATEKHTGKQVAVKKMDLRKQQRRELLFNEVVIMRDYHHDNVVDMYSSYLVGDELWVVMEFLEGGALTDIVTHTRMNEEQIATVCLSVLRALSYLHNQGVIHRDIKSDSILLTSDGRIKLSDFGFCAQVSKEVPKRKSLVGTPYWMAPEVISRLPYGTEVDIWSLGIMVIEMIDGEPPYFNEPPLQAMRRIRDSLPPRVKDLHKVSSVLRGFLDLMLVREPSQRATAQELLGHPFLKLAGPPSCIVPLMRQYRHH
Chain of Serine/threonine-protein kinase PAK 2 (Homo sapiens) (Q13177 whole entry): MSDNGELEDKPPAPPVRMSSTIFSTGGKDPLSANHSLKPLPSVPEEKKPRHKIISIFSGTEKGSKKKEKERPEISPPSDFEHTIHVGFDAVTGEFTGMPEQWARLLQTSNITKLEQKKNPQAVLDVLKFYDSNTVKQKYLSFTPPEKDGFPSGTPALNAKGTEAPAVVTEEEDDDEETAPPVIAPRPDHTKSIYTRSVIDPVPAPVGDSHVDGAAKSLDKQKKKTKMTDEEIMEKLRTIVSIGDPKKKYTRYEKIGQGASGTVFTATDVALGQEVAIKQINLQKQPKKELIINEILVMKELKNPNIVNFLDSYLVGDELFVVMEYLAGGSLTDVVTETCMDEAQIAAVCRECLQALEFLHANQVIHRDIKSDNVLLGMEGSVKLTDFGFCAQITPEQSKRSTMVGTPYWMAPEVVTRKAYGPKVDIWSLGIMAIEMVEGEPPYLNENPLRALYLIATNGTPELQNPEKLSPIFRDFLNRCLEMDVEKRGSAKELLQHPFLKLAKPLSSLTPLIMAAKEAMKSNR
Chain of Serine/threonine-protein kinase PAK 3 (Homo sapiens) (O75914 whole entry, looked up): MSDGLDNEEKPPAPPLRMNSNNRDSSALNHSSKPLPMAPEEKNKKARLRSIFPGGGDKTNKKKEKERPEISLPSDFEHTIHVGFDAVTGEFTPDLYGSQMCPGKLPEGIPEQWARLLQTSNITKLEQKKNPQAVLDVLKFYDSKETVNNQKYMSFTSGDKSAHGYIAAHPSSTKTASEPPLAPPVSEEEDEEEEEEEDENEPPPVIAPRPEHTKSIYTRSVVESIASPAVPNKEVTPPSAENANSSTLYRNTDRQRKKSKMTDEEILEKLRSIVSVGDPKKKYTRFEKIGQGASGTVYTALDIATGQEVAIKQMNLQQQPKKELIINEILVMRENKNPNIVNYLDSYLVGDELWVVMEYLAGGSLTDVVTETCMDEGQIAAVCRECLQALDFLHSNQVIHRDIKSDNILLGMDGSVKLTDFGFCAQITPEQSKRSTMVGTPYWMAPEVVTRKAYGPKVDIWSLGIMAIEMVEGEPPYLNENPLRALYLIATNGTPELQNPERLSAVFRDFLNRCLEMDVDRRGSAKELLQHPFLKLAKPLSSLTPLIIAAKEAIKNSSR

Compound | inhibition [1] [%] | inhibition [2] [%] | inhibition [3] [%] | inhibition [4] [%] | inhibition [5] [%] | inhibition [6] [%] | inhibition [7] [%] | inhibition [8] [%] | inhibition [9] [%] | inhibition [10] [%] | inhibition [11] [%] | inhibition [12] [%] | inhibition [13] [%] | inhibition [14] [%] | inhibition [15] [%] | inhibition [16] [%] | inhibition [17] [%] | inhibition [18] [%] | inhibition [19] [%] | inhibition [20] [%]
Fc1cccc(COc2ccc(Nc3ncnc4cc(-c5ccc[nH]5)sc34)cc2Cl)c1 | 3.26 | 5.46 | 5.78 | -0.06 | -0.55 | 1.96 | -0.78 | -2.21 | 1.82 | 7.42 | 3.38 | 5.8 | 0.9 | 5.26 | 2.05 | 6.45 | 0.63 |  |  | 
COc1ccc(COc2ccc(Cc3cnc(N)nc3N)cc2OC)cc1 | 0.63 | 1.82 | 5.79 | 0.46 | 0.32 | 1.06 | 7.84 | 0.33 | 1.25 |  | 0.76 | -1.33 | 3.17 | -0.65 | 2.23 | -0.16 | -0.36 | 1.75 | 0.6 | -2.29
NC(=O)c1cccc(Nc2nccc(Nc3cccc4[nH]ncc34)n2)c1 | 2.8 | -5.7 | -0.69 | -3.16 | -0.55 | -3.07 | 13.4 | 3.11 | 76.9 | 95.5 | 82.2 | 96.7 | 77.9 | 95.7 | 73.5 | 95.4 | 3.14 | -3.68 | -1.09 | 0.17
COc1cc2c(cc1Nc1nc(N3CCc4ccccc43)c3cc[nH]c3n1)N(C(=O)CN(C)C)CC2 | 4.16 | 3.44 | 4.36 | 0.89 | 1.19 | 2.24 | -1.41 | -3.46 | 0.52 | 1.73 | 0.54 | -0.96 | 0.88 | -0.63 | 1.56 | 2.24 | 1.05 | 1.31 | 0.19 | -0.54
CS(=O)(=O)CCNCc1ccc(-c2ccc3ncnc(Nc4ccc(OCc5cccc(F)c5)c(C(F)(F)F)c4)c3c2)o1 | -0.76 | 6.77 | 8.2 | 1.44 | 1.87 | 3.99 | -0.07 | -1.22 | 4.46 | 3.49 | 4.63 | 3.75 | 4.03 | 1.37 | 4.26 | 2.45 | 1.73 | 4.46 |  | 
Cc1nn(C)c2cc(N(C)c3ccnc(Nc4cccc(S(N)(=O)=O)c4)n3)ccc12 | 2.03 | 5.87 | 4.55 | 0.68 | 1.06 | 2.95 | 5.34 | -4.18 | 27.9 | 73.7 | 58.2 | 90 | 58.2 | 90.2 | 45.7 | 85.4 | 20.3 | -1.47 |  | -9.82
CS(=O)(=O)CCNCc1ccc(-c2ccc3ncnc(Nc4ccc(OCc5ccccc5)c(Cl)c4)c3c2)o1 | 0.42 | -1.29 | 7.48 | 0.77 | -0.12 | -0.08 | -8.65 |  | 1.33 | 0.95 | 0.8 | 3.2 | 1.7 | 2.85 | 1.92 | 3.15 | 1.4 | -0.48 | -6.06 | 
